Rce1 inh: blocks yeast Ras-converting enzyme | Q03530 | yeast membranes, quenched prenylated peptide cleavage fluorescence | calls only | 0.27% of 290,000 active | AID 2563;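 active = fall in fluorescence gain of 50% or more versus controls, with final raw signal at or below 3038400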
Kir21 block: blocks the mouse Kir2.1 inward-rectifier potassium channel. B-score at 10 µM. HEK293-Kir2.1, FluxOR thallium flux fluorescence; stronger effect = lower value. AID 1672. 0.85% of 310,000 active;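 active = fluorescence ratio B-score at or below minus 3 SD of library scores, with starting-brightness B-score within 2 SD, cut at about -4.2 in these data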;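 also: channel flux triggered by added potassium and thallium sulfate stimulus; B-score of peak minus minimum fluorescence over baseline after thallium stimulus; more negative B-score means stronger Kir2.1 block with less thallium influx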
TMEM16A act: activators or potentiators of mouse TMEM16A chloride channel. HEK293 TMEM16A/YFP-H148Q/I152L, iodide quench fluorescence; stronger effect = lower value. B-score at 10 µM. 0.3% of 340,000 active. AID 623877;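 active = fluorescence-ratio B-score plate-corrected deviation score at least 3 library SD below zero, with starting fluorescence score within 5 deviations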;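 also: channel opened by trigger with iodide after compound preincubation; score built on the fluorescence ratio of max minus min over baseline; more negative score means more quench and so TMEM16A activation or potentiation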
CHT PAM: allosterically activates the human high affinity choline transporter; AID 488977; Q9GZV3; CHT-expressing cells, membrane potential dye, choline EC20; stronger effect = higher value; LV-AA mutant CHT in HEK293 cells; 0.49% of 310,000 active; B-score at 10 µM;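 active = initial fluorescence not abnormally high and integrated response B-score, plate-corrected, over 3 SD above library mean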
Target sequence (Q9GZV3 whole entry, looked up): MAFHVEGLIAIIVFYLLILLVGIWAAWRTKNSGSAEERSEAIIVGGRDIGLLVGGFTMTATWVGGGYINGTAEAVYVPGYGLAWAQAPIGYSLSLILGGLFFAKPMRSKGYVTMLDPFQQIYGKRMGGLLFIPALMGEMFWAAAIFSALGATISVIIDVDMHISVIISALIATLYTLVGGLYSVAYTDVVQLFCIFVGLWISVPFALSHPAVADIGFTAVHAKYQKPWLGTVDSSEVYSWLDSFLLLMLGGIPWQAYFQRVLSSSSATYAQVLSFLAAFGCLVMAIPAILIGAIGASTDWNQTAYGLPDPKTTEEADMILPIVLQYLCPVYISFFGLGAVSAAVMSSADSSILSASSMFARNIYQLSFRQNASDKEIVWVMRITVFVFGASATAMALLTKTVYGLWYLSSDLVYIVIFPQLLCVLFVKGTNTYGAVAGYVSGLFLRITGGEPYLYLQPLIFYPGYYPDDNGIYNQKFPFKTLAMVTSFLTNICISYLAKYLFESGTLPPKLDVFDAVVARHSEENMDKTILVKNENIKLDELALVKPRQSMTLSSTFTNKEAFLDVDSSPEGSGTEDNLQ
CHT inh: inhibits the human high affinity choline transporter | Q9GZV3 | CHT-expressing cells, membrane potential dye, choline response; stronger effect = lower value | B-score at 10 µM | 0.86% of 310,000 active | AID 488975;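 active = B-score over 3 SD under the library average, and starting fluorescence ratio not unusually high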;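 also: choline stimulus applied at its EC90 after an EC20 pre-addition; B-score computed on integrated fluorescence ratio after choline addition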
TMEM16A inh: mouse TMEM16A channel inhibition, primary screen | HEK293 TMEM16A/YFP iodide influx fluorescence, ionomycin | normalized B-score (activity score, 25-100; higher = stronger inhibition) at 10 µM | 1.2% of 310,000 active | AID 588511;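 active = ratio plate-corrected score three or more library SD toward inhibition, starting fluorescence score within five deviations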;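 also: score derived from kinetic fluorescence span divided by baseline fluorescence per well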
TMEM16A reconf: TMEM16A (mouse) chloride channel inhibition, re-confirmation | inhibition, % at 10 µM | shares compounds with TMEM16A inh | HEK293 TMEM16A/YFP-H148Q, iodide quench fluorescence; ionomycin added to raise cell calcium | 39% of 2,300 active;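 active = mean duplicate percent inhibition, scaled so buffer wells are 0 and the reference blocker 100, over three buffer SD above buffer mean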
HEK293 Ca mobil: calcium mobilization counter-screen hit for TMEM16A inhibitor series; shares compounds with TMEM16A inh; TMEM16A/YFP HEK293, Fluo4 calcium mobilization; calcium response (% of ionomycin), % at 10 µM; 2% of 2,300 active; AID 652231;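 active = duplicate-averaged calcium signal over 20% of the ionomycin maximum, relative to buffer baseline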;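 also: each well's signal is peak minus trough fluorescence divided by its pre-addition baseline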
YFP-HEK293 quench: acts in parental YFP-HEK293 cells lacking TMEM16A, counter-screen; shares compounds with TMEM16A inh; iodide YFP quench, ionomycin; YFP ratio F(max-min)/F0 at 10 µM; 2,300 tested, under 10 active; AID 652233;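 active = yellow fluorescent protein signal ratio exceeding the buffer control mean by over 5 SD of those controls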;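 also: ratio is mean of duplicate wells from kinetic YFP trace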
ClC-1 inh: blocks the rat ClC-1 voltage-dependent chloride channel; CHO ClC-1-YFP, iodide influx fluorescence quench; iodide control reads 0, buffer control 100; 2,300 tested, under 10 active; ratio percent, % at 10 µM; shares compounds with TMEM16A inh;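 active = duplicate-mean ratio percent above the mean of iodide-only control wells, which defines zero, plus 5 of their SD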;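 also: higher percent means stronger block of ClC-1 iodide influx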
Of the large screens only hits and unclear results are named; the others gave an inactive call (follow-up assays come after a bar, where shown). Rows were chosen to be rich in hits. Some 3.2% of all compounds tested hit in one or more screens of this group.

Cc1ccc(NC(=S)NCC2CCN(C(C)c3ccccc3)C2)cc1 (configuration not stated)	none
CC(=O)c1ccc(N2CCN(C(=S)Nc3ccccc3)CC2)cc1	TMEM16A inh 100 | TMEM16A reconf inactive | HEK293 Ca mobil inactive | YFP-HEK293 quench inactive | ClC-1 inh inactive
O=C(NCc1ccc(Cl)cc1)c1ccccc1Oc1ccccc1	TMEM16A inh 100 | TMEM16A reconf inactive | HEK293 Ca mobil inactive | YFP-HEK293 quench inactive | ClC-1 inh inactive
COc1ccccc1-c1ccc(SCc2ccc(F)cc2)nn1	TMEM16A inh 100 | TMEM16A reconf inactive | HEK293 Ca mobil inactive | YFP-HEK293 quench inactive | ClC-1 inh inactive
CC1Sc2ccc(S(=O)(=O)N3CCC(C(=O)Nc4ccc(Cl)cc4)CC3)cc2NC1=O (configuration not stated)	TMEM16A inh 25 | TMEM16A reconf 32% | HEK293 Ca mobil inactive | YFP-HEK293 quench inactive | ClC-1 inh inactive
COc1ccc(-c2nc3ccncc3[nH]2)cc1OC	none
CCOC(=O)/C=c1\s/c(=C\c2ccccc2C)c(=O)n1CC(=O)NCc1ccc2c(c1)OCO2	none
O=C(CN(Cc1ccco1)C(=O)c1cc(=O)[nH]c2ccccc12)Nc1ccccc1Br	TMEM16A inh 100 | TMEM16A reconf inactive | HEK293 Ca mobil inactive | YFP-HEK293 quench inactive | ClC-1 inh inactive
Cc1ccnc(Nc2nc(-c3ccc(O)c(O)c3)cs2)c1	TMEM16A inh 25 (no result: Rce1 inh) | TMEM16A reconf inactive | HEK293 Ca mobil inactive | YFP-HEK293 quench inactive | ClC-1 inh inactive
CC(=O)c1c(O)cc(O)c(C(C)=O)c1O	Rce1 inh active, TMEM16A inh 100 | TMEM16A reconf 31% | HEK293 Ca mobil inactive | YFP-HEK293 quench inactive | ClC-1 inh inactive
CC(=O)Nc1ccc(OC(F)(F)C(F)C(F)(F)F)c(NC(C)=O)c1 (configuration not stated)	TMEM16A inh 100 | TMEM16A reconf inactive | HEK293 Ca mobil inactive | YFP-HEK293 quench inactive | ClC-1 inh inactive
O=C(COC(=O)c1ccc(F)c(S(=O)(=O)N2CCOCC2)c1)NCCc1ccc(F)cc1	none (no result: Rce1 inh, Kir21 block, CHT PAM, CHT inh, TMEM16A inh)
CC1CC(C)CN(c2cc(=O)n(Cc3ccc(F)cc3)c(=O)[nH]2)C1 (configuration not stated)	TMEM16A inh 100 | TMEM16A reconf inactive | HEK293 Ca mobil inactive | YFP-HEK293 quench inactive | ClC-1 inh inactive
COc1ccc(NC(=O)CSc2nnc3n2CCCCC3)cc1S(=O)(=O)N1CCOCC1	none (no result: Rce1 inh, Kir21 block, CHT PAM, CHT inh, TMEM16A inh)
Cc1c2ccccc2nc2ccccc12	none
COc1ccc(NS(=O)(=O)c2ccc(-c3cnc(C4CC4)o3)cc2)cc1OC	TMEM16A inh 25 | TMEM16A reconf 34.5% | HEK293 Ca mobil inactive | YFP-HEK293 quench inactive | ClC-1 inh inactive
COc1cc(CSc2nnnn2-c2ccc(C)cc2)cc(OC)c1OC	none
Nc1ncnc2c1ncn2C1O[C@H](CO)[C@@H](O)[C@@H]1O (some centres not stated)	none (no result: Rce1 inh, Kir21 block)
CC(C)=C1C2CCC1C1C(=O)N(c3nc(-c4ccccc4)c(C)s3)C(=O)C21 (configuration not stated)	none
CCOC(=O)c1ccccc1NS(=O)(=O)c1ccc(OCC)cc1	TMEM16A inh 25 | TMEM16A reconf inactive | HEK293 Ca mobil inactive | YFP-HEK293 quench inactive | ClC-1 inh inactive
CCOc1cc(/C=N/N=C(/N)c2nonc2N)cc(Br)c1OCc1ccc(Cl)cc1	TMEM16A inh 100 | TMEM16A reconf inactive | HEK293 Ca mobil inactive | YFP-HEK293 quench inactive | ClC-1 inh inactive
CC(C)(C)C1=Nn2c(nnc2-c2ccccn2)SC1	none | TMEM16A reconf inactive | HEK293 Ca mobil inactive | YFP-HEK293 quench inactive | ClC-1 inh inactive
Cc1ccc(S(=O)(=O)N2CCc3ccccc3C2)cc1C	none
CCNc1nc2c(cnn2C)c(=O)[nH]1	none (no result: Rce1 inh, Kir21 block, CHT PAM, CHT inh, TMEM16A inh)
CCn1c(SCC(=O)c2[nH]c(C)c(C(C)=O)c2C)nnc1-c1cccs1	TMEM16A inh 25 | TMEM16A reconf 39.5% | HEK293 Ca mobil inactive | YFP-HEK293 quench inactive | ClC-1 inh inactive
Cc1ccc(-c2noc(CCCC(=O)NC3CCCC3)n2)cc1	TMEM16A inh 25 | TMEM16A reconf inactive | HEK293 Ca mobil inactive | YFP-HEK293 quench inactive | ClC-1 inh inactive
COc1ccc(NC(=O)CCOc2ccccc2C)cc1S(=O)(=O)N1CCCCC1	TMEM16A inh 25 | TMEM16A reconf inactive | HEK293 Ca mobil inactive | YFP-HEK293 quench inactive | ClC-1 inh inactive
O=C(c1ccc(=O)[nH]n1)N1CCN(S(=O)(=O)c2cccc(F)c2)CC1	none (no result: Rce1 inh, Kir21 block, CHT PAM, CHT inh, TMEM16A inh)
COc1ccc(CN(Cc2ccc(C(=O)O)cc2)C(=S)Nc2ccccc2C)cc1OC	none
COc1ccc(S(=O)(=O)NCC(c2cccnc2)N2CCN(Cc3ccccc3)CC2)cc1C (configuration not stated)	none
CCCOc1ccc(-c2nnn(CC(=O)c3ccc4c(c3)OCCO4)n2)cc1	TMEM16A inh 100 | TMEM16A reconf 17% | HEK293 Ca mobil inactive | YFP-HEK293 quench inactive | ClC-1 inh inactive
COc1ccccc1NC(=O)COC(=O)c1ccc2ccccc2n1	none (no result: Rce1 inh, Kir21 block, CHT PAM, CHT inh, TMEM16A inh)
CC(Sc1n[nH]c(=O)n1Cc1ccccc1)C(=O)NCC1CCCO1 (configuration not stated)	none (no result: Rce1 inh, Kir21 block, CHT PAM, CHT inh, TMEM16A inh)
Cc1cccc(N2CCN(Cc3nc(-c4ccc(F)cc4F)oc3C)CC2)n1	none
CN1C(=O)C(C)(C)c2cc(S(=O)(=O)N3CCCCCC3)ccc21	none
COc1ccccc1-c1nc(C#N)c(N2CCc3ccccc3C2)o1	TMEM16A inh 100 | TMEM16A reconf inactive | HEK293 Ca mobil inactive | YFP-HEK293 quench inactive | ClC-1 inh inactive
CCCOc1ccc(Cn2cnc3ccccc32)cc1	TMEM16A inh 25 (no result: Rce1 inh, Kir21 block) | TMEM16A reconf 17% | HEK293 Ca mobil inactive | YFP-HEK293 quench inactive | ClC-1 inh inactive
O=C(c1ccccc1)c1ccc(OCC(O)CN2CCN(Cc3ccccc3)CC2)cc1 (configuration not stated)	TMEM16A inh 100 | TMEM16A reconf inactive | HEK293 Ca mobil inactive | YFP-HEK293 quench inactive | ClC-1 inh inactive
COc1ccc(CCNc2cc(N3CCN(C(=O)c4ccccc4F)CC3)ccc2[N+](=O)[O-])cc1OC	TMEM16A inh 25 | TMEM16A reconf 42.5% | HEK293 Ca mobil inactive | YFP-HEK293 quench inactive | ClC-1 inh inactive
CCOC(=O)/C=c1\s/c(=C\c2ccc3cc(OC)ccc3c2)c(=O)n1CC(=O)NCc1ccc2c(c1)OCO2	none | TMEM16A reconf 31% | HEK293 Ca mobil inactive | YFP-HEK293 quench inactive | ClC-1 inh inactive
